Assay results: PubChem BioAssay AID485367 (National Center for Advancing Translational Sciences (NCATS), 2010)
Where “and” joins values, the source holds several entries; their conditions need not be identical. Equal entries are not always repeated. Hit rate of the full screen: of about 330,000 compounds, about 560 (0.17%) were called active. Inconclusive results (about 1%) are left out. This is one part of a sample in which actives are shown more often than they occur. Unmarked numbers belong to inactive results. The call rests on the fitted dose curve; in most records, active means well fitted inhibition curve with a large enough effect; inconclusive means small, poorly fitted or top-dose-only effect, or effect the other way; inactive means flat fitted curve, though single readings scatter.

These molecules were tested against ATP-dependent 6-phosphofructokinase (Trypanosoma brucei brucei) (UniProt O15648) (assay: qHTS Assay to Find Inhibitors of T. brucei phosphofructokinase). Details: T. brucei PFK, ADP-Glo luminescence; series mostly up to 57.5 µM; activity, negative = inhibition: at the top concentration.
Summary of the method: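 PFK 1.25 nM, F6P 0.5 mM, ATP 0.1 mM, 0.1 M TEA pH 8.0, 5 mM MgCl2, 0.01% Tween20, 0.1% BSA; 45 min RT. ADP-Glo readout. qHTS titration up to 57 uM; curves fitted, compounds curve-classed.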
Further: nearly all actives have a fitted effect of over 60% in size.
Potency means the concentration at half of the fitted maximal effect.
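Wherever activity, negative = inhibition is given: 0% = uninhibited 1x PFK enzyme wells and -100% = no-enzyme wells.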

ATP-dependent 6-phosphofructokinase (Trypanosoma brucei brucei), sequence (O15648 whole entry, looked up): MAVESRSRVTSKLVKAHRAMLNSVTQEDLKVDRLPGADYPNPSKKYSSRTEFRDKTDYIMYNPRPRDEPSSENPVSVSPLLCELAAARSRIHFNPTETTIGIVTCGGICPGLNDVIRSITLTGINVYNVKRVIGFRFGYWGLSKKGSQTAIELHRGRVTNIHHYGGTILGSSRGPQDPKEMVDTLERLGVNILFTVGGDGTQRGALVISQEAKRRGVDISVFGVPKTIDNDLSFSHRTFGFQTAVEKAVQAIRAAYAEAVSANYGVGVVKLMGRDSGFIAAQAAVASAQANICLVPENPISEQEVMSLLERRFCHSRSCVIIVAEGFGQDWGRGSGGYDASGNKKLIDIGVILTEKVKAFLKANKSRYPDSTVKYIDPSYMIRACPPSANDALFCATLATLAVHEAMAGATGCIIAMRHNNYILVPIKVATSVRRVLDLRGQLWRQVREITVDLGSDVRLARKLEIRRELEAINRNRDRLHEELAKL

Structure (SMILES)	activity, negative = inhibition	Potency
CCOc1cc(CNn2c(C)nnc2SCC(=O)NC(C)(C)C)ccc1OCC(=O)NC(C)(C)C	-0.0385%	
N/C(=N\OC(=O)CCCC(=O)O)c1ncc(C(F)(F)F)cc1Cl	0.924%	
COC(=O)c1cccc(NC(=O)CN2CCC(NC(=O)c3cc(OC)c(OC)c(OC)c3)CC2)c1	0.362%	
C=CCOc1ccc(/C=C/C(=O)OCC(=O)NC2CCCCCC2)cc1	1.83%	
O=C(COC(=O)C12CC3CC(CC(C3)C1)C2)NCc1ccco1	3.92%	
Cc1ccn2c(=O)c(NC(=O)c3cccc4ccccc34)c(C)nc2c1	-3.25%	
NC(=O)c1ccc(Nc2ccc3nonc3c2[N+](=O)[O-])cc1	0.218%	
Cc1ccnc(-n2sc3ccccc3c2=O)n1		7.57 µM (active)
O=C(COc1nsnc1N1CCOCC1)Nc1ccccc1Cl	2.58%	
CC1CCC(NC(=O)CN(C)S(=O)(=O)c2ccc3c(c2)c(=O)n(C)c(=O)n3C)CC1 (stereo not drawn)	0.492%	
Cc1cc(C)cc(C(=O)N2CCN=C2SCc2ccc([N+](=O)[O-])cc2)c1	3.53%	
O=C(C1CCN(c2nnc(-n3cccc3)s2)CC1)N1CCc2ccccc2C1	-0.0102%	
Cc1ccnc(NC(=O)c2ccc(Cl)c([N+](=O)[O-])c2)c1	-21.5%	
Cc1c(C)c(C)c2[nH]c(=S)[nH]c2c1C	4.32%	
O=C(NCc1ccc(Cl)c(Cl)c1)c1cccnc1		23.9 µM (active)
O=c1oc2ccccc2c(CNc2ccccc2)c1[N+](=O)[O-]	1.56%	
O=C1CSc2ccc(C(=O)NCc3ccccn3)cc2N1	-9.69%	
Nc1cc(N)nc(SCc2ccc(Cl)cc2)n1	-10.3%	
COc1cc(C2C(N3C(=O)c4ccccc4C3=O)C(=O)N2c2ccc(C)c(C)c2)cc(OC)c1OC (stereo not drawn)	-1.29%	
Cc1nn(Cc2ccc(F)cc2)c(C)c1NC(=O)c1cccnc1Cl	0.406%	

Structure (SMILES)	activity, negative = inhibition	Potency
Cc1cc(NC(=O)COC(=O)/C=C/c2ccc(C)o2)no1	8.73%	
O=C(Cn1c(COc2ccccc2)nc2ccccc21)Nc1cc(Cl)c(Cl)cc1Cl	-10.8%	
O=C(COC(=O)c1cccs1)NCc1cccs1	0.216%	
N#CCSc1nn(-c2ccc(F)cc2)c(=S)s1	0.779%	
COc1cc(NC(=O)COC(=O)CSc2ccc3ccccc3c2)c(C)cc1[N+](=O)[O-]	0.214%	
O=C(CNC(=O)C1COc2ccccc2O1)N/N=C/c1cc(Br)c(O)c(Br)c1 (stereo not drawn)	-4.63%	
Cc1c(Cl)cccc1NC(=O)Nc1ccc(C(=O)N2CCCC2)cc1	-3.91%	
CCOC1CS(=O)(=O)CC1OCC (stereo not drawn)	-1.39%	
S=c1[nH]c2ccccc2c2ccccc12	-0.408%	
COCCN1C(=O)N(c2ccc(Cl)cc2)C(=O)C1CC(=O)Nc1cc(OC)cc(OC)c1 (stereo not drawn)	3.53%	
O=C(OCC(=O)N1CCc2ccccc21)c1ccc([N+](=O)[O-])cc1	17.6%	
CCCCN1C(=O)C(C)=C(C)C1OCCc1ccc(OC)c(OC)c1 (stereo not drawn)	-0.0022%	
Cc1cnc(C(=O)N2CCCC(C(=O)c3ccc(C(F)(F)F)cc3)C2)cn1 (stereo not drawn)	2.16%	
NCCN1CCN2C(=O)CN(C(=O)c3ccccc3)CC12 (stereo not drawn)	0.907%	
N#Cc1ccccc1-n1c(N)c(C(=O)N2CCCC2)sc1=S	0.585%	
COc1ccccc1N(CC(=O)Nc1ccc(C)cc1Cl)S(=O)(=O)c1cccs1	0%	
O=C(COC(=O)c1cc(=O)[nH]c2ccccc12)NCc1cccc(Cl)c1	-11.9%	
O=C(Nc1cc(C(F)(F)F)ccc1Cl)c1cc2nc3c(c(C(F)(F)F)n2n1)CCCC3	-1.59%	
NC(=O)Nc1ccccc1C(=O)NCCc1ccccc1	-28.3%	
CN1C(CC(=O)Nc2ccc(Br)cc2)c2ccccc2CC1(C)C (stereo not drawn)	3.31%	

Structure (SMILES)	activity, negative = inhibition	Potency
C=CCOc1ccc(/C=C2\SC(=S)N(CCC(=O)O)C2=O)cc1	-6.36%	
CC(NC(=O)c1ccc(S(=O)(=O)Nc2ccccc2)cc1)c1ccc(S(N)(=O)=O)cc1 (stereo not drawn)	4.34%	
CC(C)C[C@H](NC(=O)N1CCn2c1nc1ccccc12)C(=O)NC1CC1	1.02%	
COc1cccc(N=c2oc3c(C)ncc(CO)c3cc2C(N)=O)c1	-0.59%	
O=C(COC(=O)CCCN1C(=O)c2cccc3cccc(c23)C1=O)NC1CCS(=O)(=O)C1 (stereo not drawn)	-7.52%	
Cc1cc(NC(=O)CCC(=O)N(CC(=O)NCC2CCCO2)c2ccccc2C)no1 (stereo not drawn)	2.91%	
C/C(=N/Nc1ccc(Cl)cc1)c1cnnc(-c2ccccc2)n1	5.32%	
O=C(Nc1ccncc1)c1ccc([N+](=O)[O-])cc1Cl	-2.98%	
Nc1ccccc1SC(C[N+](=O)[O-])c1ccccc1 (stereo not drawn)		13.5 µM (active)
Cc1nn(C(C)CC(=O)O)c(C)c1C (stereo not drawn)	-4.85%	
O=c1ccc2c(-c3ccccc3S(=O)(=O)O)c3ccc(O)c(O)c3oc-2c1O		2.39 µM (active)
O=C(CNS(=O)(=O)c1ccc2ccccc2c1)Nc1ccc(F)c(F)c1F	-1.12%	
Cc1cc(C(=O)Nc2c(C)nn(Cc3ccccc3)c2C)on1	3.52%	
Cc1ccc(OCC(=O)N2CCN(C(=O)c3cccnc3)CC2)cc1	-0.802%	
CCCCn1c(N)c(N(Cc2ccccc2OC)C(=O)COc2cc(C)ccc2Cl)c(=O)[nH]c1=O	24.8%	
Nc1nc(SCc2ccc([N+](=O)[O-])cc2)c2ncn(C3OC(CO)C(O)C3O)c2n1 (stereo not drawn)		12 µM (active)
COc1ccc(CNC(=O)C(NS(=O)(=O)c2cccc3nsnc23)C(C)C)cc1 (stereo not drawn)	-7.82%	
O=c1[nH]c(=S)[nH]c2[nH]c(=S)[nH]c12		16.9 µM (active) and 13.5 µM (active)
